Data from PubChem BioAssay AID1159580 (chemical genetic matrix, 2015).
Out of some 5,500 compounds screened, about 2,000 (36%) were called active. Not shown: some 18% with an inconclusive outcome. Some of the results follow. Values without a mark were called inactive. Rule as the data show it: active = normalized growth mostly below about 0.91 (no sharp cut-off); inconclusive = no clear call, values can overlap the other calls; inactive = mostly above about 0.92.

Assay: chemical genetic growth profiling, strain panel (AID 1159580);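 also: tested at 20 µM; growth read once vehicle control cultures reached saturation at 30 °C; 1 = growth at the plate median or of vehicle wells; lower values mean less growth of the strain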
Conditions: S. cerevisiae deletion strains, growth OD

For `O=C(CNc1cccc(Cl)c1)c1ccc(Cl)cc1`, the normalized growth (locus YAL013W, strain DEP1, active compounds read low) was 0.971, the normalized growth (locus YBR229C, strain ROT2, active compounds read low) was 0.933 and the normalized growth (locus YCL061C, strain MRC1, active compounds read low) was 0.975. For the same compound, the normalized growth (locus YDL101C, strain DUN1, active compounds read low) was 0.952, the normalized growth (locus YDL134C, strain PPH21, active compounds read low) was 0.948 and the normalized growth (locus YDR150W, strain NUM1, active compounds read low) was 0.89. The normalized growth (locus YEL061C, strain CIN8, active compounds read low) was 0.954, the normalized growth (locus YGR078C, strain PAC10, active compounds read low) was 0.945 and the normalized growth (locus YGR229C, strain SMI1, active compounds read low) was 0.935 (active). The normalized growth (locus YHR030C, strain SLT2, active compounds read low) was 0.766, the normalized growth (locus YHR087W, strain rtc3, active compounds read low) was 0.923 and the normalized growth (locus YJL187C, strain SWE1, active compounds read low) was 0.933 (active). For the same compound, the normalized growth (locus YJR043C, strain POL32, active compounds read low) was 0.98, the normalized growth (locus YJR075W, strain HOC1, active compounds read low) was 0.936 and the normalized growth (locus YLR039C, strain RIC1, active compounds read low) was 0.954. The normalized growth (locus YLR058C, strain SHM2 (second series), active compounds read low) was 0.953, the normalized growth (locus YLR085C, strain ARP6, active compounds read low) was 0.801 and the normalized growth (locus YLR262C, strain YPT6, active compounds read low) was 0.898. The normalized growth (locus YML094W, strain GIM5, active compounds read low) was 0.938, the normalized growth (locus YMR219W, strain ESC1, active compounds read low) was 0.964 and the normalized growth (locus YMR263W, strain SAP30, active compounds read low) was 0.908. For the same compound, the normalized growth (locus YMR307W, strain GAS1, active compounds read low) was 0.862, the normalized growth (locus YNL128W, strain TEP1, active compounds read low) was 0.973 and the normalized growth (locus YNL153C, strain GIM3, active compounds read low) was 0.97. It also gave a normalized growth (locus YNL298W, strain CLA4 (second series), active compounds read low) of 0.937, a normalized growth (locus YNL322C, strain KRE1, active compounds read low) of 0.951 and a normalized growth (locus YNR030W, strain Alg12, active compounds read low) of 0.89. It also gave a normalized growth (locus YPL055C, strain LGE1, active compounds read low) of 0.832, a normalized growth (locus YPL241C, strain CIN2, active compounds read low) of 0.899 and a normalized growth (locus YPR135W, strain CTF4, active compounds read low) of 0.824.
